Screening data: PubChem, The Scripps Research Institute Molecular Screening Center
Sampled rows, rich in hits. Any-hit rate of the full collection: about 2.3%.
M1 PAM – potentiates human M1 receptor response to acetylcholine | P11229 | CHO-K1 hM1, Fluo-8 calcium fluorescence, ACh EC20; 0% = ACh EC20, 100% = maximal ACh | activation, % at 3 µM | 0.088% of 360,000 active; in the data active = activation above about 19%, passing the limit was not always enough
Target sequence (P11229 whole entry, looked up): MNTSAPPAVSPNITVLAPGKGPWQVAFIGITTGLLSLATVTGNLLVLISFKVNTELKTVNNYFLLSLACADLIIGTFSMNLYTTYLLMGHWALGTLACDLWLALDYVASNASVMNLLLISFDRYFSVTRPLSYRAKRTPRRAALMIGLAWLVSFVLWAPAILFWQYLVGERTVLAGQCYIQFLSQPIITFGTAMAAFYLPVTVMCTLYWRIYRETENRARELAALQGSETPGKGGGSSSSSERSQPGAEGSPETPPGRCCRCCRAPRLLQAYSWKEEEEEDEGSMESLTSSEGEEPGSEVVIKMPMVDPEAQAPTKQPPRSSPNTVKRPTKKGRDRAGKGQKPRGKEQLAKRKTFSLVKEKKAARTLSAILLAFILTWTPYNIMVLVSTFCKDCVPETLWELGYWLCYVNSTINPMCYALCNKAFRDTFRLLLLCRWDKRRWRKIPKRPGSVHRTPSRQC
CHO-K1 Ca antag – counter-screen for M1 antagonists: effect in parental CHO-K1 cells | 0.6% of 360,000 active | AID 602250 | inhibition, % at 3 µM | ATP-induced calcium, Fluo-8 fluorescence;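 active = inhibition above a per-plate cutoff, the plate's mean sample inhibition plus 3 SD, cut at about 24% in these data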;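 note: 0% = DMSO plus EC80 ATP and 100% = DMSO alone without ATP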
M1 PAM parental – M1 PAM counterscreen hit in parental CHO-K1 cells. ATP EC20, Fluo-8 calcium fluorescence; 0% at ATP EC20, 100% at ATP max. activation, % at 3 µM. 0.02% of 360,000 active;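 active = activation above the run cutoff, the mean activation of all test compounds plus 3 SD, cut at about 40% in these data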;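 note: peak over basal fluorescence ratio in a 140 s read after ATP addition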
M1 ag – human M1 muscarinic receptor agonism. activation, % at 3 µM. P11229. 0.33% of 360,000 active. CHO-K1 hM1, Fluo-8 calcium fluorescence, agonist mode; 0% DMSO, 100% acetylcholine EC100;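 active = activation above the run's mean compound activation plus 3 SD, cut at about 16% in these data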;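 note: peak over basal fluorescence ratio within a 140 s kinetic read after compound addition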
CHRM1 antagonist – human CHRM1 antagonism | inhibition, % at 3 µM | CHO-K1 hM1, Fluo-8 calcium fluorescence, ACh EC80 antagonist | AID 588852 | 1.3% of 360,000 active;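 active = percent inhibition above its own plate's cutoff, namely the mean of that plate's compound wells plus 3 SD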;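 note: peak over basal fluorescence ratio during 140 s after agonist addition; 0% = ACh EC80 plus DMSO and 100% = DMSO alone without agonist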
CHO-K1 Ca ag – M1 agonist counterscreen hit in parental CHO-K1 cells | Fluo-8 calcium fluorescence; scaled to maximal ATP response, vehicle zero | activation, % at 3 µM | 0.48% of 360,000 active; in the data active = activation above about 15%;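 note: untransfected CHO-K1 host cells lacking M1 receptor as counterscreen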
* hit, by the source's call; . = no result given.

SMILES	M1 PAM	CHO-K1 Ca antag	M1 PAM parental	M1 ag	CHRM1 antagonist	CHO-K1 Ca ag
O=C(CN1C(=O)COc2ccccc21)NCCN1CCC(Cc2ccccc2)CC1	-19.8	-4.7	13.1	-3.0	29.7*	5.6
CC(=O)Nc1ccc(CN(C)CC2CCCN(CCc3cccc(C(F)(F)F)c3)C2)cc1 (centres undefined)	-28.5	-11.3	15.0	-8.2	52.0*	0.2
CC(C)(C)c1ccc(-n2ncc3c2CCCC3NC(=O)CCn2cncn2)cc1 (centres undefined)	-22.6	9.2	-25.6	-5.0	54.2*	1.4
CC(=O)Nc1ccc(Sc2ncccc2C(=O)Nc2ccc(F)cc2)cn1	-24.0	12.0	-14.7	68.8*	52.1*	36.8*
Cc1cc(Cl)c(S(=O)(=O)N2CCN(c3ccccn3)CC2)cc1OCC(=O)NC1CCCCC1	-12.8	1.3	-10.9	-0.8	26.4*	11.1
O=C(C1CCN(Cc2ccc(Cl)cc2)CC1)N1CCN(C(c2ccccc2)c2ccccc2)CC1	-26.6	-2.2	-4.4	-7.2	99.3*	0.8
COc1ccc(S(=O)(=O)Nc2ccc(N3CCOCC3)cc2)cc1	11.3	10.5	-12.4	1.2	-5.3	0.7
CCCCN(C(=O)Cn1nnc2ccccc21)C(C(=O)NCCOC)c1cccs1 (centres undefined)	12.7	-20.0	13.4	-2.8	-19.9	0.8
Nc1ccc(N(CCO)CCO)cc1	3.4	100.2*	5.2	0.1	2.2	0.6
Cc1ccc(Cn2nc(C)c(NC(=O)CCCn3nc(C)c([N+](=O)[O-])c3C)c2C)cc1	3.7	-18.5	-1.7	-3.6	-0.2	0.3
CCN1CCN(c2ccc(N3CCN(S(=O)(=O)c4cccc([N+](=O)[O-])c4)CC3)nn2)CC1	-22.8	-4.3	7.4	-10.1	34.2*	0.6
COc1cc(C)c(Cl)cc1S(=O)(=O)NCCCN1CCOCC1	1.9	-30.8	3.9	-3.3	-4.7	1.5
OCc1nc2ccccc2n1Cc1ccc(Cl)cc1	-4.6	4.8	-4.3	-4.5	5.0	2.4
CCCN(C)C[C@H]1OCc2cnnn2CCCC(=O)N([C@H](C)CO)C[C@@H]1C	6.2	-17.3	22.2	-1.9	-25.8	1.9
Cc1cccc(C)c1NC(=O)CSc1ncnc2[nH]ncc12	5.0	-3.5	-4.0	-0.3	-8.3	0.1
Cn1c(CCN2CCN(c3ccccc3)CC2)nc2cc(NC(=O)c3ccco3)ccc21	-18.8	-6.2	8.4	-5.1	45.7*	7.4
NC(=O)CSc1nnc(-c2ccncc2)o1	8.0	-1.8	21.9	-3.3	-5.8	0.3
COCCNCC(=O)N1c2ccccc2Sc2ccccc21	-29.4	-0.3	-8.0	-8.7	90.0*	0.0
COc1ccc2c(c1)C1(Nc3ccccc3-c3nc4ccccc4n31)C(=O)N2 (centres undefined)	2.0	3.6	12.6	-0.3	10.0	37.4*
O=C(CSc1nc2[nH]ncc2c(=O)n1-c1ccccc1)NCCc1ccccc1	0.9	0.4	17.7	-2.4	7.2	16.8*
CCOC(=O)c1c(C)nc2sc(C(=O)Nc3ccc(C(C)=O)cc3)c(N)c2c1-c1ccc(OC)cc1	-8.8	8.0	-2.9	-2.3	37.6*	1.6
COc1ccc(Cl)cc1-c1cc(C(=O)Nc2ccc(C(C)(C)C)cc2)[nH]n1	-11.2	-2.1	-15.9	-2.7	14.0	0.0
CCN(c1ccccc1)S(=O)(=O)c1cccc(C(=O)OCC(=O)c2c(N)n(C)c(=O)n(C)c2=O)c1	-17.3	-20.1	4.6	-4.4	29.9	6.8
CCc1cc(C(=O)N(C)CC(=O)Nc2c(Cl)cccc2Cl)sc1C	-1.8	-5.9	4.0	-3.1	-2.0	0.5
Cc1cccc(Nc2nc(N)nc(N)c2N=O)c1	6.9	-1.2	0.9	24.2*	-8.0	28.6*
SMILES	M1 PAM	CHO-K1 Ca antag	M1 PAM parental	M1 ag	CHRM1 antagonist	CHO-K1 Ca ag
O=C1NC(=S)NC1(c1ccccc1)c1ccccc1	-28.9	-3.5	-7.8	-8.8	47.0*	0.1
Cc1ccc(OCC(=O)Nc2ccc(S(=O)(=O)N3CCCCC3)cc2)c([N+](=O)[O-])n1	-22.0	-8.5	21.1	-4.2	44.6*	4.3
CCOCCCN(C(=O)CNC(=O)c1ccco1)C(C(=O)NC1CCCC1)c1ccccc1C (centres undefined)	-0.1	44.5*	5.1	-0.1	1.4	1.6
CN(C(=O)CSCC(=O)O)C1CCCCC1	-2.0	2.1	9.9	-2.3	-0.9	0.9
CN(C)c1ccc(NS(=O)(=O)c2cc(Cl)ccc2Cl)cc1	-21.1	0.2	7.7	-11.4	18.1	1.1
O=S(=O)(c1ccc2ccccc2c1)N1CCN(C(=S)Nc2ccccc2F)CC1	2.6	-9.2	11.6	-2.8	-2.5	0.7
COC(=O)CCC(NS(=O)(=O)OCC(Cl)(Cl)Cl)c1ccccc1 (centres undefined)	-1.9	-7.0	1.6	-4.6	1.6	0.1
C=CCN1C(=NC(=O)CCC(=O)O)SC2CS(=O)(=O)CC21 (centres undefined)	0.8	-1.9	-0.1	-2.7	0.2	0.1
CCn1c(SCC(=O)NCc2ccc3c(c2)OCO3)nnc1-c1cccs1	6.6	-7.3	29.3	-5.9	-10.0	0.4
O=C(N/N=C/c1ccc(OC2CSC2)cc1)c1ccccc1	-1.0	-5.3	18.3	32.3*	0.3	8.8
Cc1ccc(NC(=O)C2CCN(S(=O)(=O)c3c(C)nn(C)c3C)CC2)c(Cl)c1	5.8	37.2*	15.8	-4.1	-9.2	1.7
Cc1nn(C)cc1CNCc1c(C(=O)N2CCCCC2)nc2c(C)cccn12	7.0	6.9	-0.2	-7.9	-14.7	0.4
O=C(NCc1ccc(F)cc1)C(=O)NCC1CCCN1S(=O)(=O)c1ccccc1 (centres undefined)	14.4	20.7	9.6	-2.4	-9.6	-0.1
Cc1ccc(C(=O)Nc2nc(-c3ccccn3)cs2)cc1S(=O)(=O)N1CCOCC1	-4.3	-9.7	-0.3	-3.8	10.5	7.8
Cc1ccc(C(=O)N2CCN(c3ccc(NC(=S)NC(=O)Cc4ccccc4)cc3)CC2)cc1	-5.8	24.2*	5.5	-1.2	18.5	21.4*
CC(C)CCN1C(Nc2ccccc2)=NC[C@@H]1CC(C)C	-2.1	-7.3	-5.1	-12.6	4.9	0.8
Cc1ccc(Cc2nc3ccccc3[nH]2)cc1	5.5	-8.8	11.6	-1.2	0.6	1.0
COc1ccc(S(=O)(=O)N2CCOC2CNC(=O)C(=O)NCc2ccc3c(c2)OCO3)cc1 (centres undefined)	5.0	-19.9	17.7	-2.0	-8.3	7.1
CCN(CCc1ccccc1)c1ccc2c(c1)C1CC2CCN1Cc1ccccc1 (centres undefined)	-11.1	-2.8	-1.5	-1.9	-4.3	-0.1
COc1cccc(NC(=O)COC(=O)/C=C/c2c(C)nn(-c3ccccc3)c2C)c1	-2.0	6.0	14.8	-4.2	2.9	2.1
CCOC(=O)C1CCCN(c2c(C(=O)c3ccccc3)cnc3ccccc23)C1 (centres undefined)	-22.7	14.2	9.0	38.4*	30.0*	3.8
CCOC(=O)[C@]12CCC=C1N(CCC1=CCCCC1)C(=O)[C@H](CC(=O)NCCCCc1ccccc1)C2	.	-2.9	2.5	.	.	-0.5
